From PubChem BioAssay
Pf growth 48h – Primary qHTS for delayed death inhibitors of the malarial parasite plastid, 48 hour incubation; actives 5.9% (n = 310,000); Potency, µM (doses to about 28.7 µM), for inactives: at the highest dose activity change, negative = inhibition, most hits filed as inhibitors; P. falciparum luciferase growth in erythrocytes, 48 h; AID 504832, 2011; further: on the % scale 0 is the no-effect control and ±100 the full control effect
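Luciferase-expressing P. falciparum in infected erythrocytes (2% hematocrit, 0.1% parasitemia final) in RPMI 1640/0.5% Albumax were exposed to compound for 48 hours at 37 C, 5% CO2; growth read as luminescence.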
AmpC no deterg – qHTS Inhibitors of AmpC Beta-Lactamase (assay without detergent); Potency, µM (doses to about 57.1 µM), inactives show top-dose activity change, negative = inhibition, hits mostly inhibitors; actives 0.52% (n = 330,000); AID 485341, 2010; P00811; AmpC nitrocefin hydrolysis, absorbance 480 nm, 0.0001% Triton;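 further: plate controls were no compound for no effect and no enzyme for full effect; nearly all actives have a fitted effect of over 20% in size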
Target sequence (P00811 whole entry, looked up): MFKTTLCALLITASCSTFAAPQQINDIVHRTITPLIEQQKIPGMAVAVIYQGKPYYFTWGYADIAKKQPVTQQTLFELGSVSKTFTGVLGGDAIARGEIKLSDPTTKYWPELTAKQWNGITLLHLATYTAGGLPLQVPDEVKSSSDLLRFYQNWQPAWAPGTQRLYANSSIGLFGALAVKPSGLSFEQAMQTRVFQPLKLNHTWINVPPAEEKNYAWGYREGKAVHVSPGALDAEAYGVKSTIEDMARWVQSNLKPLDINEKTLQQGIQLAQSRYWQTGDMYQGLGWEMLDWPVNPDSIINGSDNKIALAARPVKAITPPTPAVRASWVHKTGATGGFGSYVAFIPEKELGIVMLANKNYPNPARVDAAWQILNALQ
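AmpC (5.3 nM in the dispensed reagent) in 20 mM phosphate pH 7.0 with 0.01% (detergent screen) or 0.0001% Triton X-100 was preincubated with compounds for 15 min at room temperature. Nitrocefin was then added from an 800 uM solution, and hydrolysis was followed at 480 nm.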
AmpC detergent – qHTS Inhibitors of AmpC Beta-Lactamase (assay with detergent); actives 0.041% (n = 370,000); P00811; Potency, µM (highest dose often 114 µM), inactives show at the highest dose activity change, negative = inhibition, actives largely listed as inhibitors; AmpC hydrolysis of nitrocefin, absorbance 480 nm, 0.01% Triton;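 further: 0% = no-compound wells and -100% = no-enzyme wells; nearly all actives have a fitted effect of over 25% in size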
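AmpC (5.3 nM in the dispensed reagent) in 20 mM phosphate pH 7.0 with 0.01% (detergent screen) or 0.0001% Triton X-100 was preincubated with compounds for 15 min at room temperature. Nitrocefin was then added from an 800 uM solution, and hydrolysis was followed at 480 nm.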
SARS PLP yeast – qHTS of Yeast-based Assay for SARS-CoV PLP | S. cerevisiae expressing SARS-CoV PLpro, growth rescue | Potency, µM (series often up to 32.9 µM), for the others: at the top dose activity, positive = growth rescue, most hits filed as activators | actives 0.19% (n = 330,000); calls by dose curve; further: 0% is about no effect; nearly all actives have a fitted effect of over 55% in size
Sm TGR inh – qHTS Assay for the Inhibitors of Schistosoma Mansoni Peroxiredoxins. Schistosoma mansoni thioredoxin glutathione reductase (TGR), Q962Y6. actives 3% (n = 360,000). Potency, µM (doses to about 114 µM), for inactives: top-dose activity change, negative = inhibition, actives largely listed as inhibitors. purified TGR, DTNB reduction, TNB absorbance 405 nm; further: on the % scale 0 is the no-effect control and ±100 the full control effect; nearly all actives have a fitted effect of over 60% in size
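Kinetic colorimetric format: TGR-catalysed, NADPH-driven DTNB reduction monitored via TNB absorbance. Enzyme dispensed at 20 nM; compound exposure 15 min at room temperature before reaction start.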
Pf growth 96h – Primary qHTS for delayed death inhibitors of the malarial parasite plastid, 96 hour incubation. Potency, µM (series often up to 28.7 µM), inactives show top-dose activity change, negative = inhibition, actives largely listed as inhibitors. AID 504834, 2011. actives 6.9% (n = 320,000). P. falciparum luciferase reporter growth, 96 h; further: on the % scale 0 is the no-effect control and ±100 the full control effect
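Two-generation exposure (96 h) targets delayed-death phenotype. Reporter parasites carrying integrated firefly luciferase, in red cells at 2% hematocrit and 0.05% parasitemia final, kept at 37 C, 5% CO2; luminescence loss indicates inhibition.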
* marks the source's active call; other numbers are inactive results; i = inactive; ? = inconclusive; . = no result given; [ ] = dose if it differs, or a comment. An excerpt weighted towards active compounds, which were near 12% of everything screened. Unless noted, the call rests on the fitted dose curve; in most records, active means well fitted curve in the direction sought with a large enough effect; inconclusive means small, poorly fitted or top-dose-only effect, or another doubt; inactive means no such curve, though single readings can be large; an effect the other way counts as inactive or inconclusive. Potency means the concentration at half of the fitted maximal effect.

SMILES | Pf growth 48h | AmpC no deterg | AmpC detergent | SARS PLP yeast | Sm TGR inh | Pf growth 96h
COc1ccc(-n2c(/C=C3\C(=O)N(C)c4ccccc43)nc3ccccc3c2=O)cc1 | 6.6µM* | -13% | 5% | 0% | 31% | 12µM*
O=C(CNC(=O)c1ccc(Br)o1)Nc1ncccc1O | 13% | 17% | ? | . | 45µM* | -1%
O=C(c1cc(C2CC2)on1)N1CCCC(N2CCN(c3cccc(C(F)(F)F)c3)CC2)C1 (centres undefined) | 12µM* | 192% | 2% | ? | ? | 0%
O=C(CCCCCn1c(=O)c2sccc2n(Cc2ccc(Cl)cc2)c1=O)NCc1ccc2c(c1)OCO2 | . | . | 23% | . | -2% | .
CC(CCc1ccccc1)NC(=O)CSc1ccccc1 (centres undefined) | -19% | -16% | -1% | -5% | -2% | 13µM*
COc1ccc(-n2c(Cc3cccn3C)nnc2SCC(=O)Nc2ccccc2OC)cc1 | 13µM* | 87% | -6% | -30% | -20% | ?
CC(=O)N1c2ccc(C)cc2C(c2ccccc2)CC1C (centres undefined) | 7.4µM* | 71% | -15% | -5% | -3% | ?
COC(=O)Cn1c(=O)c(C(=O)CCl)c(N)n(Cc2ccccc2)c1=O | ? | -1% | 1% | 1% | ? | 9%
Cc1cc(N2CCN(C(=O)c3ccco3)CC2)n2nc(C)c(-c3ccc(Cl)cc3)c2n1 | 14% | -23% | ? | -7% | -2% | 4.1µM*
COc1ccc(Cl)cc1CNCCCSc1ncccn1 | ? | -20% | -12% | -1% | -2% | ?
Cc1c(C2(c3c(C)n(C)n(-c4ccccc4)c3=O)C(=O)Nc3ccc(F)cc32)c(=O)n(-c2ccccc2)n1C | -23% | 1% | 1% | 4% | -12% | .
Cc1ccc(C(=O)c2oc3ccccc3c2NC(=O)Cc2coc3c(C)c(C)ccc23)cc1 | . | . | -3% | . | -2% | .
CCOC(=O)c1cc2occc2n1CC(=O)N1CCCc2ccccc21 | 9.3µM* | -2% | -4% | 1% | 8.9µM* | i
COc1ccc(-c2cc(=O)c3ccccc3[nH]2)cc1 | ? | -23% | -20% | -11% | -1% | ?
O=C(NCC(=O)N(Cc1cccs1)C(C(=O)NC1CCCCC1)c1cccnc1)c1ccco1 (centres undefined) | 0% | -14% | 3% | -1% | -4% | ?
CCNC(=O)/C(C#N)=C/c1c(N2CCN(c3ccccc3)CC2)nc2ccccn2c1=O | -13% | 72% | -5% | 1% | -10% | -17%
COc1ccc(C(O)(CC(C)C)C(CN2CCOCC2)c2ccccc2)cc1 (centres undefined) | 12µM* | 149% | 1% | -2% | 0% | ?
COc1ccc(Nc2sc(C(=O)c3ccc(Cl)cc3)c(N)c2C(=O)Nc2ccccc2OC)cc1 | 10µM* | -43% | -1% | -5% | 0% | .
Cc1ccc([N+](=O)[O-])c2c1C(N1CCCC1)C(C)(C)O2 (centres undefined) | ? | 68% | ? | -1% | 56µM* | ?
CCOC(=O)c1ccccc1NC(=O)Cn1cnc2c(oc3ccccc32)c1=O | 44% | . | 0% | . | -24% | 12%
N#Cc1ccccc1Cn1c(=O)n(Cc2ccc(C(=O)NCc3ccco3)cc2)c(=O)c2ccccc21 | 2.9µM* | -16% | 2% | -3% | -3% | 81%
O=C(Nc1cccc(S(=O)(=O)N2CCCCC2)c1)c1ccc2ncsc2c1 | 12% | -38% | 4% | 1% | 5% | -4%
Cc1ccc(S(=O)(=O)c2c(Nc3cc(F)ccc3F)sc(C(=O)c3ccc(F)cc3)c2N)cc1 | . | . | 11% | . | -7% | .
Cc1ccc(-n2c(SCC(=O)NCc3ccco3)nc3nc4c(cc3c2=O)COC(C)(C)C4)cc1 | 9.3µM* | 72% | -13% | 12% | 22µM* | -11%
CCOc1cc(C2NC(=O)c3c(sc4c3CCN(C)C4)N2)ccc1OC(=O)c1ccccc1Cl (centres undefined) | . | . | 6% | . | 4% | .
SMILES | Pf growth 48h | AmpC no deterg | AmpC detergent | SARS PLP yeast | Sm TGR inh | Pf growth 96h
CCC(C)N(C(=O)CSc1nc(C)nc2ccccc12)C1CCS(=O)(=O)C1 (centres undefined) | ? | -19% | 1% | -5% | -1% | 15µM*
O=C1OC(COc2ccc(Br)cc2)CN1c1ccccc1 (centres undefined) | 21% | -7% | -6% | -1% | 0% | -2%
CCOC(=O)Cn1c(=O)c2c(nc(N3CCOCC3)n2Cc2ccccc2)n(C)c1=O | . | . | -5% | . | -4% | .
CCCC(=O)N1CCN(c2ccc([N+](=O)[O-])c(NC(C)c3ccccc3)c2)CC1 (centres undefined) | 12µM* | 76% | -1% | ? | 8% | 9.3µM*
Cc1ccc(C(=O)c2sc3c(c2N)c(=O)[nH]c(=O)n3CCc2ccccc2)cc1 | ? | -39% | -18% | 15% | 7% | 9.3µM*
CCOc1ccc(CCNC(=O)CCCc2nnc3n(CCCOC)c(=O)c4sccc4n23)cc1 | . | . | 2% | . | -3% | .
CCOC(=O)c1c(C)[nH]c(C)c1S(=O)(=O)N(C)CC(=O)Nc1cccc(C(F)(F)F)c1 | . | . | 0% | . | 2% | .
Cc1cc(OCC(=O)Nc2cccc(S(=O)(=O)N3CCCCC3)c2)ccc1Cl | ? | -35% | -6% | -10% | -18% | ?
COc1ccc2c(c1)C(=O)[C@H](O)[C@@H](c1ccc(OC)c(Br)c1)O2 | 3.7µM* | -9% | -4% | -14% | -7% | 2.1µM*
CCOC(=O)Cc1cc(C(=O)Nc2ccc(Br)cc2)sc1-c1ccc(C)cc1 | . | . | 27% | . | 4% | .
COc1ccc(-c2nc3ccc(C)cc3c(=O)o2)cc1OC | 8% | -30% | 0% | -5% | 6% | ?
Cn1c(=O)c2c(SCC(=O)N3CCCc4ccccc43)nc(CC(C)(C)C)nc2n(C)c1=O | -3% | -33% | ? | 0% | -14% | -5%
COCCNC(=O)c1ccc2c(c1)N(Cc1c(F)cccc1Cl)C(=O)c1ccccc1S2 | . | . | 3% | . | 4% | .
CCOc1ccc(C(=O)N(Cc2nc(-c3cccc(C)c3)no2)C(C)C)cc1 | . | . | 14% | . | 3% | .
COc1ccc(C(O)(CCC(C)C)C(CN2CCOCC2)c2ccc(Cl)cc2)cc1 (centres undefined) | 1.7µM* | 180% | ? | -6% | -2% | -24%
COc1ccc(NC(=O)c2cc3ccccc3cc2O)cc1 | ? | -38% | -3% | 1% | -13% | 8.3µM*
Cc1ccccc1OCc1nnc(SCc2cc(=O)c3cccc(F)c3[nH]2)n1C | . | . | 14% | . | 5% | .
